Active and inactive are the calls of the source. No rule for the calls is given here.
These molecules were tested against Muscarinic acetylcholine receptor M4 (Homo sapiens) (UniProt P08173) (assay: human M4 receptor modulation in M5 NAM selectivity check, counter-screen for M5 NAM project, cell-based, CHO-K1 hM4/Gqi5, Fluo-4 calcium flux, ACh EC20 (AID 743105)). Conditions: series mostly up to 30 µM.
Sequence of Muscarinic acetylcholine receptor M4 (Homo sapiens) (P08173 whole entry, looked up): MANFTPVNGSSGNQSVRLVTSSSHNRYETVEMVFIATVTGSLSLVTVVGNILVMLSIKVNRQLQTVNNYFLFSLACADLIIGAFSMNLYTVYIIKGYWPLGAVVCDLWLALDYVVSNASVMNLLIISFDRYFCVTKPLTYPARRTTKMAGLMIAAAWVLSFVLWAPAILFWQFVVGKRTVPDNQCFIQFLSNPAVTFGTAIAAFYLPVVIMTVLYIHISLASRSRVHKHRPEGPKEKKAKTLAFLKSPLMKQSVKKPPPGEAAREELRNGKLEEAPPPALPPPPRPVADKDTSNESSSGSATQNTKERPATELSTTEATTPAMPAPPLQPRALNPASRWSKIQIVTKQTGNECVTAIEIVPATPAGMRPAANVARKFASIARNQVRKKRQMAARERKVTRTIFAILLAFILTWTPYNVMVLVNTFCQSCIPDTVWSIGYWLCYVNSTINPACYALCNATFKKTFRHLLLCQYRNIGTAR

| SMILES | outcome |
| --- | --- |
| O=C(c1ccc(F)c(F)c1)N1CCN2C(=O)c3ccccc3[C@@]12c1ccc(Cl)cc1 | inactive |
| O=C(c1cc(F)cc(F)c1)N1CCN2C(=O)c3ccccc3C12c1ccc(Cl)cc1 (stereo not given) | inactive |
| O=C(c1ccc(F)cc1)N1CCN2C(=O)c3ccccc3C12c1ccccc1 (stereo not given) | inactive |
| O=C(c1ccc(F)c(F)c1)N1CCN2C(=O)c3ccccc3C12c1ccccc1 (stereo not given) | inactive |
| O=C(c1ccc(F)c(F)c1)N1CCN2C(=O)c3ccccc3C12c1ccc(Cl)cc1 (stereo not given) | inactive |

Reference: PubChem BioAssay AID743105 (Vanderbilt Specialized Chemistry Center, 2013)
